Results published in PubChem BioAssay AID1159580 (chemical genetic matrix, 2015).
Values joined by “and” are separate entries in the source; they are usually repeats but may differ in a detail not shown here. Identical values can stand only once. The campaign covered roughly 5,500 compounds. About 2,000 (36%) were called active. Inconclusive results (about 18%) are left out. Cut-off read from the data, not from the text of the source: active = normalized growth mostly below about 0.91 (no sharp cut-off); inconclusive = no clear call, values can overlap the other calls; inactive = mostly above about 0.92. The list shows a part of the results.

Test: chemical genetic growth profiling, strain panel (AID 1159580);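 note: tested at 20 µM; growth read once vehicle control cultures reached saturation at 30 °C; 1 = growth at the plate median or of vehicle wells; lower values mean less growth of the strain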
Settings: S. cerevisiae deletion strains, growth OD

Measured: normalized growth

Cc1cc(=O)n(-c2ccccc2)n1C
inactive: locus YAL013W, strain DEP1, active compounds read low 1.02 | locus YAL021C, strain ccr4, active compounds read low 0.962 | locus YAL026C, strain drs2, active compounds read low 1 | locus YAL030W, strain snc1, active compounds read low 1 | locus YBL061C, strain skt5, active compounds read low 0.992 | locus YBR009C, strain hhf1, active compounds read low 1.06 | locus YBR021W, strain FUR4, active compounds read low 1 | locus YBR023C, strain chs3, active compounds read low 0.987 | locus YBR171W, strain sec66, active compounds read low 0.987 | locus YBR229C, strain ROT2, active compounds read low 1.01 | locus YBR231C, strain swc5, active compounds read low 1.01 | locus YBR279W, strain paf1, active compounds read low 0.995 | locus YCL011C, strain gbp2, active compounds read low 0.995 | locus YCL016C, strain dcc1, active compounds read low 0.979 | locus YCL029C, strain bik1, active compounds read low 0.996 | locus YCL061C, strain MRC1, active compounds read low 0.981 | locus YCL069W, strain vba3, active compounds read low 0.997 | locus YCR088W, strain abp1, active compounds read low 0.991 | locus YDL005C, strain med2, active compounds read low 0.991 | locus YDL035C, strain GPR1, active compounds read low 1.04 | locus YDL040C, strain nat1, active compounds read low 0.991 | locus YDL074C, strain BRE1, active compounds read low 1.02 | locus YDL101C, strain DUN1, active compounds read low 0.999 | locus YDL185W, strain tfp1, active compounds read low 0.994 | locus YDL192W, strain arf1, active compounds read low 0.989 | locus YDR001C, strain nth1, active compounds read low 0.983 | locus YDR069C, strain doa4, active compounds read low 1.02 | locus YDR101C, strain arx1, active compounds read low 0.983 | locus YDR137W, strain rgp1, active compounds read low 0.978 | locus YDR159W, strain sac3, active compounds read low 1.01 | locus YDR162C, strain NBP2, active compounds read low 1.04 | locus YDR195W, strain ref2 0.998 | locus YDR297W, strain sur2, active compounds read low 0.99 | locus YDR318W, strain mcm21, active compounds read low 0.989 | locus YDR334W, strain swr1, active compounds read low 0.986 | locus YDR335W, strain msn5, active compounds read low 0.992 | locus YDR388W, active compounds read low 0.986 | locus YDR392W, strain spt3, active compounds read low 0.94 | locus YDR502C, strain sam2, active compounds read low 0.994 | locus YEL003W, strain gim4, active compounds read low 1 | locus YEL037C, strain rad23, active compounds read low 0.995 | locus YEL061C, strain CIN8 (second series), active compounds read low 0.99 | locus YEL061C, strain CIN8, active compounds read low 1 | locus YER015W, strain faa2, active compounds read low 0.985 | locus YER016W, strain bim1, active compounds read low 0.996 | locus YER110C, active compounds read low 0.987 | locus YER111C, strain swi4, active compounds read low 0.984 | locus YER155C, strain BEM2 (second series), active compounds read low 1.01 | locus YER155C, strain BEM2, active compounds read low 1 | locus YER167W, strain BCK2, active compounds read low 1.02 | locus YFR010W, strain ubp6, active compounds read low 1 | locus YGL078C, strain dbp3, active compounds read low 0.982 | locus YGL086W, strain mad1, active compounds read low 0.989 | locus YGL167C, strain pmr1, active compounds read low 0.996 | locus YGL173C, strain kem1, active compounds read low 0.992 | locus YGL227W, strain vid30, active compounds read low 0.993 | locus YGL240W, strain doc1, active compounds read low 1 | locus YGL248W, strain PDE1, active compounds read low 0.999 | locus YGL253W, strain hxk2, active compounds read low 0.975 | locus YGR078C, strain PAC10, active compounds read low 1 | locus YGR135W, strain pre9, active compounds read low 1 | locus YGR229C, strain SMI1, active compounds read low 1.04 | locus YGR252W, strain gcn5, active compounds read low 1 | locus YHR013C, strain ard1, active compounds read low 0.982 | locus YHR027C, strain rpn1, active compounds read low 1.02 | locus YHR030C, strain SLT2, active compounds read low 1.01 and 0.973 | locus YHR079C, strain IRE1 (second series), active compounds read low 0.984 | locus YHR079C, strain IRE1, active compounds read low 1.03 | locus YHR094C, strain hxt1, active compounds read low 0.986 | locus YHR129C, strain ARP1, active compounds read low 1.01 | locus YHR142W, strain chs7, active compounds read low 0.963 | locus YHR200W, strain rpn10, active compounds read low 1 | locus YIL066C, strain RNR3, active compounds read low 1.04 | locus YIL073C, strain SPO22, active compounds read low 1.03 | locus YIL125W, strain kgd1, active compounds read low 0.986 | locus YIR030C, strain dcg1, active compounds read low 0.987 | locus YJL095W, strain BCK1 (second series), active compounds read low 0.999 | locus YJL095W, strain BCK1, active compounds read low 1 and 1.01 | locus YJL115W, strain asf1, active compounds read low 0.994 | locus YJL129C, strain trk1, active compounds read low 0.978 | locus YJL134W, strain LCB3, active compounds read low 1.01 | locus YJL154C, strain vps35, active compounds read low 0.991 | locus YJL164C, strain tpk1, active compounds read low 1.02 | locus YJL166W, strain qcr8, active compounds read low 0.953 | locus YJL168C, strain set2, active compounds read low 0.983 | locus YJL187C, strain SWE1 (second series), active compounds read low 0.987 | locus YJL187C, strain SWE1, active compounds read low 0.996 | locus YJR043C, strain POL32, active compounds read low 1.04
